How the values were obtained:
Test in all cases: DAPPL (digital affinity profiling via proximity ligation, sequencing); 10 mM Tris-HCl pH 7.5, 50 mM NaCl, 1 mM DTT, 4% glycerol, room temperature, 30 min; GST-TFs on glutathione beads, 16-mer random dsDNA library, 0.1% formaldehyde crosslink after washing; high values mean tight binding
FLI1 = molecular target: T1, FLI1 (Homo sapiens, UniProt Q01543 1-452); details: protein: recombinant; tags: N-terminal GST; dsDNA, one strand shown
T1 sequence: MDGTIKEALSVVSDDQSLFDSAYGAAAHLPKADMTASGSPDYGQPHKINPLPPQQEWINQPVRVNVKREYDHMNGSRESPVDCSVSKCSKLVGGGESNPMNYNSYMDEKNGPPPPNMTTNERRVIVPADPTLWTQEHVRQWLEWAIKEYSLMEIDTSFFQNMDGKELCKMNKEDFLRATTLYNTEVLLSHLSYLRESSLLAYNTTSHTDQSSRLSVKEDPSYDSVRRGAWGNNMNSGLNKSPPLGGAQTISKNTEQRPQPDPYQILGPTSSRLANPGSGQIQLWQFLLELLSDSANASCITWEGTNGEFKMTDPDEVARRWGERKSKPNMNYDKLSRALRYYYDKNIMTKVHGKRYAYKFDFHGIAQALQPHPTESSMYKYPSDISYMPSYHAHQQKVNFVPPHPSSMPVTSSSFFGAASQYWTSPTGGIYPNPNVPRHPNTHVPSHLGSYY
Outline: (§1)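 Binding signal is given per hexamer as its read frequency for a factor divided by its frequency in the tag-only sample. GST-fused human transcription factors were expressed in yeast, captured on glutathione beads, barcoded with DNA and pooled with that sample, then incubated with 200 nmole of a 16-mer random double-stranded DNA library in Tris/NaCl/DTT/glycerol buffer for 30 min at room temperature. The pools were then washed, crosslinked, proximity-ligated, amplified by PCR and sequenced on an Illumina NextSeq500.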

ELK1 = molecular target: T2, ELK1 (Homo sapiens, UniProt P19419 1-428); details: protein: recombinant; tags: N-terminal GST; dsDNA, one strand shown
T2 sequence: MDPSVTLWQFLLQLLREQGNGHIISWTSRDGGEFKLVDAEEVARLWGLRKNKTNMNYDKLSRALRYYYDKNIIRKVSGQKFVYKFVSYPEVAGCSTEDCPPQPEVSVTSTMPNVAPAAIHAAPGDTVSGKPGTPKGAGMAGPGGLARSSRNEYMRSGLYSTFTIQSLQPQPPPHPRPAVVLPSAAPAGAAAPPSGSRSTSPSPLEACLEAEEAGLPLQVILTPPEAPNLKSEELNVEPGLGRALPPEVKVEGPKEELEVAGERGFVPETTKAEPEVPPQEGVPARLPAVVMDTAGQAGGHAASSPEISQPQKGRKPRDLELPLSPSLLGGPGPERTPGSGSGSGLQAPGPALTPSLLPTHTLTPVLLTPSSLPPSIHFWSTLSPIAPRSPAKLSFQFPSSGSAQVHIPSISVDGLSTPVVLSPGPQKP
Outline: as §1

GABPA = molecular target: T3, GABPA (Homo sapiens, UniProt Q06546 1-454); details: protein: recombinant; tags: N-terminal GST; dsDNA, one strand shown
T3 sequence: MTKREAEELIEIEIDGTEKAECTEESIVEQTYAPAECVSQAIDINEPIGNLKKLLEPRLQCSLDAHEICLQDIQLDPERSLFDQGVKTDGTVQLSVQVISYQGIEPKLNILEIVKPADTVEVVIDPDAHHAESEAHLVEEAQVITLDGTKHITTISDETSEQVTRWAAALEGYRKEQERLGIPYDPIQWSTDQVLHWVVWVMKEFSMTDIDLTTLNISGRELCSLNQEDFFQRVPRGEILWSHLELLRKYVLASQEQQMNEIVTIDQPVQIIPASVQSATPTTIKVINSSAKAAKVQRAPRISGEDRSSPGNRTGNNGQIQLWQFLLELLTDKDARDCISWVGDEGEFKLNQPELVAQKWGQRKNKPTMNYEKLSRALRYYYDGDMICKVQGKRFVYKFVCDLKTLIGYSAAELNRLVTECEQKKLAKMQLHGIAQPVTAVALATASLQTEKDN
Outline: as §1

ERG = molecular target: T4, ERG (Homo sapiens, UniProt P11308 1-479); details: protein: recombinant; tags: N-terminal GST; dsDNA, one strand shown
T4 sequence: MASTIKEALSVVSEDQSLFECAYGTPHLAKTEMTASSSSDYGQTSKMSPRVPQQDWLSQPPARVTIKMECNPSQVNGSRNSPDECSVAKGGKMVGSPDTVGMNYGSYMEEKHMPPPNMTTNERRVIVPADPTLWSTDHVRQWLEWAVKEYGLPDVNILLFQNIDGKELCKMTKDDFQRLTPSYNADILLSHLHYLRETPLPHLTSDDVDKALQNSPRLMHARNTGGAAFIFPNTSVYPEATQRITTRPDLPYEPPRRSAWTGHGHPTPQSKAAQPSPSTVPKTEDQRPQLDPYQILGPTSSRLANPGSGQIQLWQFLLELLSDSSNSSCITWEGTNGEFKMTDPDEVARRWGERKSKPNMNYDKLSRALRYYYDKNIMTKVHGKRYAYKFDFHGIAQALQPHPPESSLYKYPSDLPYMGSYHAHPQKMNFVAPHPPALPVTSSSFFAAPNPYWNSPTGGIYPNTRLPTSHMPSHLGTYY
Outline: as §1

ELF1 = ELF1 (Homo sapiens, UniProt P32519 1-619); details: protein: recombinant; tags: N-terminal GST; dsDNA, one strand shown
Chain of ELF1 (P32519 whole entry): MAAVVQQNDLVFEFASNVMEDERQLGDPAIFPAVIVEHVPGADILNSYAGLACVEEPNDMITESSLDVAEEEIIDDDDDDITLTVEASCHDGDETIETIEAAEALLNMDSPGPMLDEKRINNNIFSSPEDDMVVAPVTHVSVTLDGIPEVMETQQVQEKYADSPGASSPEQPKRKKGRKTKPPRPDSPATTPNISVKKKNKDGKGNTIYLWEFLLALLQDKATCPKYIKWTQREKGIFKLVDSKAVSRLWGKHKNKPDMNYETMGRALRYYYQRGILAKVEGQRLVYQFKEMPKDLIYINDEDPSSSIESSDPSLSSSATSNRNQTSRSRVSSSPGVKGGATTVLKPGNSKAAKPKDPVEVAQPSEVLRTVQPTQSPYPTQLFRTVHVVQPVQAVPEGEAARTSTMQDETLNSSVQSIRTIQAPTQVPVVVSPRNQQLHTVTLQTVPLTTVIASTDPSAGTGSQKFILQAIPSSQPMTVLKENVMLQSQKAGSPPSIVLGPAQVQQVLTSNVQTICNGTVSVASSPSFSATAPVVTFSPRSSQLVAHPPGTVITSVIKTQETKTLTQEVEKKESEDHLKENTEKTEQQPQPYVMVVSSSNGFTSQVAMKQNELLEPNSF
Outline: as §1

EHF = molecular target: T5, EHF (Homo sapiens, UniProt Q9NZC4 1-300); details: protein: recombinant; tags: N-terminal GST; dsDNA, one strand shown
T5 sequence: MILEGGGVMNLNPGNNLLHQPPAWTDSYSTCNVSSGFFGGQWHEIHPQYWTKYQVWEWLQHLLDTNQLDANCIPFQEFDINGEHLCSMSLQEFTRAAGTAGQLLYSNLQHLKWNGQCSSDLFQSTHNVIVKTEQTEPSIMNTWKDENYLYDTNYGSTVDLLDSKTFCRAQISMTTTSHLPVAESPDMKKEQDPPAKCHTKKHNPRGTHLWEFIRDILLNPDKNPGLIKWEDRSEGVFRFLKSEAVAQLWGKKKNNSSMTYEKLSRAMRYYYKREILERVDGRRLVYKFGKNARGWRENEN
Outline: as §1

SPI1 = SPI1 (Homo sapiens, UniProt P17947 1-270); details: protein: recombinant; tags: N-terminal GST; dsDNA, one strand shown
Outline: as §1

SPIB = SPIB (Homo sapiens, UniProt Q01892 1-262); details: protein: recombinant; tags: N-terminal GST; dsDNA, one strand shown
Chain of SPIB (Q01892 whole entry): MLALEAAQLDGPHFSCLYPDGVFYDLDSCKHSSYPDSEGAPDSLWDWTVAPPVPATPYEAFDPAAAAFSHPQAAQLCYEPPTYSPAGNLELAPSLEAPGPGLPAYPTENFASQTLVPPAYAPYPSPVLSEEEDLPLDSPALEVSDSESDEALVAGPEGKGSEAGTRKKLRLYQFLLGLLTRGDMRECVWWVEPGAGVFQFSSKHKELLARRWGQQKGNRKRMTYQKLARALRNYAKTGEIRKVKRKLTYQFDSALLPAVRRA
Outline: as §1

ELK3 = molecular target: T6, ELK3 (Homo sapiens, UniProt P41970 1-407); details: protein: recombinant; tags: N-terminal GST; dsDNA, one strand shown
T6 sequence: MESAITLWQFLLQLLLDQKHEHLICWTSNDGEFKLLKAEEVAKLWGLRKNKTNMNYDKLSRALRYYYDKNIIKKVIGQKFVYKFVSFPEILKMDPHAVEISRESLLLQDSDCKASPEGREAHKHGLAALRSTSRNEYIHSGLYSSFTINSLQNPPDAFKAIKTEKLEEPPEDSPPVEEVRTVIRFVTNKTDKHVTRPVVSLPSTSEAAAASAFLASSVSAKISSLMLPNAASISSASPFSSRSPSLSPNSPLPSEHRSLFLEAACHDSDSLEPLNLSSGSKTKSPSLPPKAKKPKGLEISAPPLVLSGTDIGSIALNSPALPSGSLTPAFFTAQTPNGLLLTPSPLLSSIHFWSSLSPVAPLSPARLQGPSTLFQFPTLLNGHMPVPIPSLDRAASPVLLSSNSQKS
Outline: as §1

FEV = molecular target: T7, FEV (Homo sapiens, UniProt Q99581 1-238); details: protein: recombinant; tags: N-terminal GST; dsDNA, one strand shown
T7 sequence: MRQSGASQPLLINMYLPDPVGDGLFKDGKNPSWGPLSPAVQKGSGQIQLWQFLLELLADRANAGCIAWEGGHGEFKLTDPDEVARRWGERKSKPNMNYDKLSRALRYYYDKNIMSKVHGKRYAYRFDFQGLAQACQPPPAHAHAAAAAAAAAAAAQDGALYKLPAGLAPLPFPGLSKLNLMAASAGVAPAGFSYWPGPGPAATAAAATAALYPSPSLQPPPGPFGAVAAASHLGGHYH
Outline: as §1

ETV5 = ETV5 (Homo sapiens, UniProt P41161 1-510); details: protein: recombinant; tags: N-terminal GST; dsDNA, one strand shown
Chain of ETV5 (P41161 whole entry): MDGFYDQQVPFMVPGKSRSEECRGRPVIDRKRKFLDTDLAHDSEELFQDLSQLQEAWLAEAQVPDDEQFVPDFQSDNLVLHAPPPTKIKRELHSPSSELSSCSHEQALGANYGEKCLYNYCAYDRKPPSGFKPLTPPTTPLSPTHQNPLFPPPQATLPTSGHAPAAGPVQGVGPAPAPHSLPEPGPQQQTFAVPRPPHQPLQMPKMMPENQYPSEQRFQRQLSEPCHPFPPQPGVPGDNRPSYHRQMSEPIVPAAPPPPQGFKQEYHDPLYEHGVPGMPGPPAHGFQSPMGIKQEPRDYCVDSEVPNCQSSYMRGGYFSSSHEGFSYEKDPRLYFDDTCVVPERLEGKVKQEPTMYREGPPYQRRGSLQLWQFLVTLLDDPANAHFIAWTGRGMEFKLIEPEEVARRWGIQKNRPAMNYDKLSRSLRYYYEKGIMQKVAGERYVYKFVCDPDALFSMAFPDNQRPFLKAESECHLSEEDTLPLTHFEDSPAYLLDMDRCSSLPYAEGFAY
Outline: as §1

HSF1 = HSF1 (Homo sapiens, UniProt Q00613 1-529); details: protein: recombinant; tags: N-terminal GST; chain copies: 3; dsDNA, one strand shown
Chain of HSF1 (Q00613 whole entry): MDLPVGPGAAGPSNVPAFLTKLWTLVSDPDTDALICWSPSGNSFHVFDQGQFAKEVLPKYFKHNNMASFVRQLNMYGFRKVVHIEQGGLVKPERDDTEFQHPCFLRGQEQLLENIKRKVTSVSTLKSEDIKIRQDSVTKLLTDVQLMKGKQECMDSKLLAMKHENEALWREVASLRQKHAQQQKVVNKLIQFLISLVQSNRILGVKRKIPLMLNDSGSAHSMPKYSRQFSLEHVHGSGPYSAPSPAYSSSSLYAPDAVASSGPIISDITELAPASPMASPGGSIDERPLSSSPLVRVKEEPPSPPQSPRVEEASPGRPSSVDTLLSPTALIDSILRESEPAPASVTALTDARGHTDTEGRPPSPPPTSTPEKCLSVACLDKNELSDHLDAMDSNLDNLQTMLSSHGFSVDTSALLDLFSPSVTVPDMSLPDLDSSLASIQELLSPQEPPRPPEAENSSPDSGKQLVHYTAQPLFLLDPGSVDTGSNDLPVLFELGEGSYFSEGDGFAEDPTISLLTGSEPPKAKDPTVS
Outline: as §1

SPIC = molecular target: T8, SPIC (Homo sapiens, UniProt Q8N5J4 1-248); details: protein: recombinant; tags: N-terminal GST; dsDNA, one strand shown
T8 sequence: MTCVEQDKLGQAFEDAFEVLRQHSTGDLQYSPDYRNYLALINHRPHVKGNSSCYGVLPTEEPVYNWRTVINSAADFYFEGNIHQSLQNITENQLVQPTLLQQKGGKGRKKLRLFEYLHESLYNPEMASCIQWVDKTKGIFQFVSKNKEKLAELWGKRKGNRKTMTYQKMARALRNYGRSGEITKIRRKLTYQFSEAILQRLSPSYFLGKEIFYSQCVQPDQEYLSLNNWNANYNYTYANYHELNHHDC
Outline: as §1

ELF4 = ELF4 (Homo sapiens, UniProt Q99607 1-663); details: protein: recombinant; tags: N-terminal GST; dsDNA, one strand shown
Chain of ELF4 (Q99607 whole entry): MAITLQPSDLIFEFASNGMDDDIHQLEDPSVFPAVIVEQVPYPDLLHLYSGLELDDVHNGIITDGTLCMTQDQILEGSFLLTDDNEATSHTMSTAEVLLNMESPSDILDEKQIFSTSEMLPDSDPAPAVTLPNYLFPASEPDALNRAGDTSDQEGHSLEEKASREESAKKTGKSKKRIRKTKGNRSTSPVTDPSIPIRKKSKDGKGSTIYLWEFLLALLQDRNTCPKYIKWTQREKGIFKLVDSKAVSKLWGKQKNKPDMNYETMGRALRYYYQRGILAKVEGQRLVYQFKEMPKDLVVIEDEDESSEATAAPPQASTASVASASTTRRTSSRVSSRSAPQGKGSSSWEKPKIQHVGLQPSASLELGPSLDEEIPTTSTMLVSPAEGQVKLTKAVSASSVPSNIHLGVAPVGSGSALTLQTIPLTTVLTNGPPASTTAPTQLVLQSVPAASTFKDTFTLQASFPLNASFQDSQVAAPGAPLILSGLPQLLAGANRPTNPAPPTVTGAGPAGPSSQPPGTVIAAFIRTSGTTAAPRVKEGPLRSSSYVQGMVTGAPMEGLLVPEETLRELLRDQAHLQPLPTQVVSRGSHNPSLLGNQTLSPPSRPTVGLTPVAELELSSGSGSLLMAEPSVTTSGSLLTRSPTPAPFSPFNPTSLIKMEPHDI
Outline: as §1

ELK4 = molecular target: T9, ELK4 (Homo sapiens, UniProt P28324-2 1-405); details: protein: recombinant; tags: N-terminal GST; dsDNA, one strand shown
T9 sequence: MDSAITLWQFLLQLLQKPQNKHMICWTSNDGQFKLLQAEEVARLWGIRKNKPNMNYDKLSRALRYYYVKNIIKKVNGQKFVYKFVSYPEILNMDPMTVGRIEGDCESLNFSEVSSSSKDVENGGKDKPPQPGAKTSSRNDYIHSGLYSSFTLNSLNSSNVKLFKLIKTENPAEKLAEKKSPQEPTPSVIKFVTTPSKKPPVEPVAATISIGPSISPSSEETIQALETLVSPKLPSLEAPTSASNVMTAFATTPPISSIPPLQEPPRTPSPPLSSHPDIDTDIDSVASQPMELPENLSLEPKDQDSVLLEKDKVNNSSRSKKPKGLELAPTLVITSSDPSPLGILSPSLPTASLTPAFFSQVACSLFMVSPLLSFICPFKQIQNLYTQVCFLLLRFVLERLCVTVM
Outline: as §1

ETV2 = molecular target: T10, ETV2 (Homo sapiens, UniProt O00321 1-342); details: protein: recombinant; tags: N-terminal GST; dsDNA, one strand shown
T10 sequence: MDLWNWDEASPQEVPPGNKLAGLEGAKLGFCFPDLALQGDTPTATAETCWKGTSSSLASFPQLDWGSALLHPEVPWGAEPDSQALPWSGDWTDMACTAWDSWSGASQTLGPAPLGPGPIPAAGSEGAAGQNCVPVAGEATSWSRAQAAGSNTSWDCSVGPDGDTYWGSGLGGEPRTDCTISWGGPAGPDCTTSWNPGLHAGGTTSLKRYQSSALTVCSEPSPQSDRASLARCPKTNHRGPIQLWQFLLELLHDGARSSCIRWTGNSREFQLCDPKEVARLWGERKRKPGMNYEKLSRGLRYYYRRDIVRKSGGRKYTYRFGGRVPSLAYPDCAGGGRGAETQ
Outline: as §1

ELF3 = molecular target: T11, ELF3 (Homo sapiens, UniProt P78545 1-371); details: protein: recombinant; tags: N-terminal GST; dsDNA, one strand shown
T11 sequence: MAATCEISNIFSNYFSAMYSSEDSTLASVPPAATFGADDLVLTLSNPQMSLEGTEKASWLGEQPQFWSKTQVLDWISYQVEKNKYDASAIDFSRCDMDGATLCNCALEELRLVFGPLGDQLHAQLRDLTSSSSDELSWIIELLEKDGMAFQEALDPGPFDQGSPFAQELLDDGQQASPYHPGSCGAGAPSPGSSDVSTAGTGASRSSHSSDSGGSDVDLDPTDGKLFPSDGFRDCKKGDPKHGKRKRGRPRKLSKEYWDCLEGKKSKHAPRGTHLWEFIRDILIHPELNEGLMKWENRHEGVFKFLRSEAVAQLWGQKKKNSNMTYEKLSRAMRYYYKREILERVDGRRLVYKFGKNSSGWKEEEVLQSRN
Outline: as §1

CRX = CRX (Homo sapiens, UniProt O43186 1-299); details: protein: recombinant; tags: N-terminal GST; dsDNA, one strand shown
Chain of CRX (O43186 whole entry): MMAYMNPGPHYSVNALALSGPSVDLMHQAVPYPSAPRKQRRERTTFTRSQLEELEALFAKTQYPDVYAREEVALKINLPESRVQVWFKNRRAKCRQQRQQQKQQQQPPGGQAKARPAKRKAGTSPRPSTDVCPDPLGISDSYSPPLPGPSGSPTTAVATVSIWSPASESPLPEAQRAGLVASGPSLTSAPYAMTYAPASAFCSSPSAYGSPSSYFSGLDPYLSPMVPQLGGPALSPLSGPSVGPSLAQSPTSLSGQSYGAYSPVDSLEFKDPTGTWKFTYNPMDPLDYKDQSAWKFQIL
Outline: as §1

ETV1 = ETV1 (Homo sapiens, UniProt P50549 1-477); details: protein: recombinant; tags: N-terminal GST; dsDNA, one strand shown
Chain of ETV1 (P50549 whole entry): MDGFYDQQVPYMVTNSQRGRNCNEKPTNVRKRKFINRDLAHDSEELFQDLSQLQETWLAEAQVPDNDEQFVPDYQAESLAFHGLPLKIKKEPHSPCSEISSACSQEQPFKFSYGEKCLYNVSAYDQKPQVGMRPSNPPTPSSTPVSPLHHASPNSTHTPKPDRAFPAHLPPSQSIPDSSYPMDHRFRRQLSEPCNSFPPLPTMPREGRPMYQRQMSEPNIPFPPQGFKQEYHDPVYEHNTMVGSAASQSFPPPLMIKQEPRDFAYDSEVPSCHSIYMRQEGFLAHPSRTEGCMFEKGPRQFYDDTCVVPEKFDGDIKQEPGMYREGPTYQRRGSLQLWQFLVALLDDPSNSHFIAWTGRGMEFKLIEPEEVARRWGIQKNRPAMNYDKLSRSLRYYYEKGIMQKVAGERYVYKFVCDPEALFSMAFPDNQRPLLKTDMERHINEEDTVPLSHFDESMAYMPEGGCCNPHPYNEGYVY
Outline: as §1

With ACTGCT the binding signal (FLI1) was 1.44 fold enrichment (6-mer frequency, TF over GST control), the binding signal (ELK1) was 1.45 fold enrichment (6-mer frequency, TF over GST control) and the binding signal (GABPA) was 1.29 fold enrichment (6-mer frequency, TF over GST control). The binding signal (ERG) was 1.29 fold enrichment (6-mer frequency, TF over GST control), the binding signal (ELF1) was 1.35 fold enrichment (6-mer frequency, TF over GST control) and the binding signal (EHF) was 1.41 fold enrichment (6-mer frequency, TF over GST control). The binding signal (SPI1) was 1.46 fold enrichment (6-mer frequency, TF over GST control), the binding signal (SPIB) was 1.36 fold enrichment (6-mer frequency, TF over GST control) and the binding signal (ELK3) was 1.26 fold enrichment (6-mer frequency, TF over GST control). The binding signal (FEV) was 1.48 fold enrichment (6-mer frequency, TF over GST control), the binding signal (ETV5) was 1.41 fold enrichment (6-mer frequency, TF over GST control) and the binding signal (HSF1) was 1.19 fold enrichment (6-mer frequency, TF over GST control). For the same sequence, the binding signal (SPIC) was 1.56 fold enrichment (6-mer frequency, TF over GST control), the binding signal (ELF4) was 1.3 fold enrichment (6-mer frequency, TF over GST control) and the binding signal (ELK4) was 1.54 fold enrichment (6-mer frequency, TF over GST control). The binding signal (ETV2) was 1.26 fold enrichment (6-mer frequency, TF over GST control), the binding signal (ELF3) was 1.32 fold enrichment (6-mer frequency, TF over GST control) and the binding signal (CRX) was 1.21 fold enrichment (6-mer frequency, TF over GST control). The binding signal (ETV1) was 1.33 fold enrichment (6-mer frequency, TF over GST control).
